Source: PubChem (National Center for Advancing Translational Sciences (NCATS))
HT1080 IDH1KD tx – toxicity to HT-1080 IDH1 knockdown cells (counter line); HT-1080 IDH1 knockdown viability, ATP luminescence, 48 h; Potency, µM (series often up to 46.1 µM), for the others: at the highest dose activity, negative = toxicity, actives largely listed as cytotoxic; actives 2% (n = 360,000); AID 686971;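 also: 0% = DMSO wells and -100% = cell-free medium wells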
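CellTiter-Glo luminescence after 48 h compound exposure at 37 degrees C of IDH1-knockdown HT-1080 cells in 5% FBS RPMI. %Activity scaled between DMSO wells and cell-free media wells, with curves fitted and assigned curve classes.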
HT1080-NT tox – kills 2HG-producing HT-1080-NT fibrosarcoma cells; Potency, µM (doses to about 46.1 µM), inactives show at the top dose activity, negative = less viability, actives largely listed as cytotoxic; HT-1080-NT fibrosarcoma viability, CellTiter-Glo ATP luminescence, 48 h; actives 1.6% (n = 360,000);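 also: NT is the 2HG producing partner of a matched IDH1 knockdown line; 0% = DMSO-treated cells and -100% = media-only wells without cells; nearly all actives have a fitted effect of over 55% in size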
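Luminescent CellTiter-Glo readout after 48 hours of compound exposure at 37 degrees C defined viability of HT-1080-NT cells. Activity was normalized to DMSO wells and cell-free media wells; concentration-response curves were fitted and assigned curve classes.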
TGFb SMAD3 inh – TGF-b pathway inhibition. HepG2 CAGA-GFP TGF-b/SMAD3 reporter, GFP fluorescence, 18 h; TGF-beta stimulated, 500 pg/mL final. Potency, µM (titrated, usually from 46.1 µM), for the others: top-dose activity, negative = inhibition, most hits filed as inhibitors. actives 1.2% (n = 410,000). AID 588855; also: % is scaled to controls: 0 for no effect and ±100 for the full control effect; nearly all actives have a fitted effect of over 65% in size
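Smad-responsive CAGA-GFP expression was quantified in HEPG2 cells exposed to compounds and 500 pg/mL final TGF-beta for 18 h at 37 degrees C; unstimulated wells defined full inhibition.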
DT40 TDP1 no CPT – qHTS for Inhibitors of human tyrosyl-DNA phosphodiesterase 1 (TDP1): qHTS in cells in absence of CPT; DT40 Tdp1-/- hTDP1 cells, no CPT, ATP luminescence, 48 h; Potency, µM (top dose mostly 46.2 µM), for inactives: at the top dose activity change, negative = growth inhibition, actives largely listed as inhibitors; actives 15% (n = 420,000); AID 686978, 2013; also: % is scaled to controls: 0 for no effect and ±100 for the full control effect; nearly all actives have a fitted effect of over 55% in size
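Camptothecin absent (DMSO only). Human TDP1-complemented DT40 knockout cells, 400 cells/well, 37 °C for minimum 48 hr; ATP measured via CellTiter-Glo, 30 min dark incubation, luminescence.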
DT40 TDP1 CPT – growth inhibition of DT40 Tdp1-/-;hTDP1 cells with camptothecin (screen for TDP1 inhibitors) | actives 12% (n = 420,000) | AID 686979 | chicken DT40 Tdp1-/-;hTDP1 cells + 20 nM CPT, ATP luminescence, 48 h | Potency, µM (highest dose often 46.2 µM), for inactives: top-dose activity change, negative = growth inhibition, most hits filed as inhibitors; also: % is scaled to controls: 0 for no effect and ±100 for the full control effect; nearly all actives have a fitted effect of over 55% in size
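Chicken DT40 Tdp1-/- cells complemented with human TDP1, 400 cells/well, exposed to compounds plus 20 nM camptothecin for at least 48 h at 37 C; viability read as ATP content by CellTiter-Glo luminescence.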
HepG2 tox – counter-screen for TGF-b inhibitors: cytotoxicity in HepG2 cells; HepG2 CAGA-GFP viability, ATP luminescence, 18 h; Potency, µM (doses to about 46.1 µM), inactives show at the top dose activity change, negative = cytotoxicity, usual class: cytotoxic; actives 0.76% (n = 410,000)
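CellTiter-Glo luminescence gave cytotoxicity after 18 hours at 37 degrees C. The cells were HepG2 CAGA-GFP in 1% FBS DMEM, stimulated with 500 pg/mL TGF-beta after compound addition. %Activity was normalised to no-cell wells (complete cell-killing) and DMSO (no toxicity), and curves were fitted and classified.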
Starred values were filed as active, the others as inactive; ? = inconclusive; · = no result given. A selection: hits, their analogues and other compounds. The true share with any hit is near 17%. Calls follow the shape of the dose curve; as a rule, active = well fitted curve in the direction sought with a large enough effect; inconclusive = small, poorly fitted or top-dose-only effect, or another doubt; inactive = no such curve, though single readings can be large; an effect the other way counts as inactive or inconclusive. Potency is read from the fitted curve at half-maximal effect.

SMILES | HT1080 IDH1KD tx | HT1080-NT tox | TGFb SMAD3 inh | DT40 TDP1 no CPT | DT40 TDP1 CPT | HepG2 tox
CCc1ccc(NC(=O)CN2C(=O)C3(SCC(=O)N3c3ccccc3)c3ccccc32)cc1 (stereo not drawn) | · | · | -9.9% | ? | 20.6µM* | -23.4%
CCOC(=O)Cc1csc(NC(=O)/C=C/c2ccc(Cl)cc2)n1 | -19.4% | -20.2% | -21.0% | ? | 18.4µM* | -12.2%
CCCCc1ccc(NC(=O)C(=O)NCCN2CCN(C(=O)c3ccc([N+](=O)[O-])cc3)CC2)cc1 | -11.9% | 7.6% | -1.9% | ? | ? | 7.1%
O=C(c1cnccn1)N1CCC2(CC1)CCN(c1ncccn1)CC2 | · | · | · | -9.1% | -5.9% | ·
CC(C)(C)c1ccc(CCC2OCC(C[N+]3(C)CCOCC3)O2)cc1 (stereo not drawn) | 15.6% | 1.2% | 24.9% | 2.06µM* | 1.84µM* | 8.2%
COc1cc(-c2nnc(-c3ccncc3)o2)ccc1OCc1ccccc1 | -0.9% | 2.6% | -0.9% | 9.2µM* | ? | -2.5%
COc1ccc(N(CC(=O)N2CCN(c3ccc(Cl)cc3)CC2)S(=O)(=O)c2c(C)noc2C)cc1 | -11.0% | -14.9% | -0.4% | ? | ? | -3.5%
CCN(CC)S(=O)(=O)c1ccc(C(O)=C(C#N)c2nc3ccccc3n2C)cc1 | -5.5% | -16.3% | 3.2% | 13µM* | 16.4µM* | -0.6%
COc1cc(C(=O)OCCc2cc3ccccc3c(=O)o2)cc(OC)c1OC | 7.31µM* | 8.2µM* | 3.1% | 5.8µM* | 4.11µM* | -13.0%
CCCC(=O)NCCc1nc2cc([N+](=O)[O-])ccc2n1C | 8.4% | -8.9% | 17.9% | -0.5% | 7.3% | -1.5%
CN(CCO)c1nc(-c2cccs2)nc2ccccc12 | -20.6% | -23.6% | · | ? | 17.8µM* | ·
O=C(CN1C(=O)C2(SCC(=O)N2c2cccc(Cl)c2)c2ccccc21)NCc1ccccc1 (stereo not drawn) | · | · | -21.0% | ? | ? | -12.2%
c1cc2c3c(cccc3c1)NC1(CCCCC1)N2 | 6.6% | -8.7% | -0.5% | 18.4µM* | 18.4µM* | -3.4%
Cc1ccsc1C(=O)OCC(=O)c1ccc(OC(F)F)cc1 | -3.8% | 0.4% | 15.0% | -17.6% | -3.7% | 7.2%
CCOc1ccc(-c2cc(C(=O)NCC3CCCO3)c3ccccc3n2)cc1 (stereo not drawn) | 12.5% | 6.4% | -3.9% | 14.6µM* | 16.4µM* | -27.0%
COc1ccc(/C=C2\CCC(C3CCCC3)C2=O)cc1OC (stereo not drawn) | 11.7% | 4.9% | -17.0% | -29.6% | 10.2% | -3.7%
CCC(=O)N(CCC(Cc1ccccc1)c1ccc2c(c1)OCO2)Cc1ccccc1F (stereo not drawn) | ? | ? | ? | 4.61µM* | 7.31µM* | -57.8%
Cc1ccccc1Nc1c([N+](=O)[O-])cncc1[N+](=O)[O-] | 8.4% | -1.7% | ? | 14.6µM* | ? | -26.7%
COC(=O)c1ccccc1-c1c2ccc(=N)cc-2oc2cc(N)ccc12 | 10.3µM* | 6.51µM* | -97.4% | 0.581µM* | 0.731µM* | -27.3%
Cn1c(/C(C#N)=C(\O)COc2ccc3ccccc3c2)nc2ccccc21 | -1.5% | 6.3% | 34.1% | 25.9µM* | ? | 6.6%
C=C1CCc2c([nH]c3ccc(OCC(C)C)cc23)C1=O | 13µM* | 7.31µM* | 5.01µM* | 0.92µM* | 0.82µM* | 2.51µM*
CCn1c2ccccc2c2nnc(SCC(=O)NC(CC(C)C)C(=O)OC)nc21 (stereo not drawn) | -0.6% | -0.2% | ? | ? | ? | 9.7%
Cc1ccc(CNC(=O)C2CCN(Cc3nc(-c4ccccc4C)oc3C)CC2)cc1 | · | · | -5.0% | ? | ? | -21.4%
